In PubChem BioAssay (Tox21):
Inconclusive results are not listed. The source made the active and inactive calls. Calls come from the whole dose curve; as a rule, active = well fitted cell-killing curve with a large enough effect in the repeat runs; inconclusive = weak or mixed curves, or effect the other way; inactive = flat fitted curve, though single readings scatter.

experiment: qHTS RealTime-Glo MT Cell Viability Assay in HEK293 cells - 24 hour (AID 1224886); conditions: RealTime-Glo luminescence; series mostly up to 76.8 µM; activity change, negative = cytotoxicity: at the top concentration; note: top concentration of the series differs between compounds; nearly all actives have a fitted effect of over 50% in size
From the text: National Center for Advancing Translational Sciences [NCATS]
NIH Chemical Genomics Center [NCGC]
U.S. Environmental Protection Agency [EPA]
National Institutes of Environmental Health Sciences [NIEHS]
National Toxicology Program [NTP]
U.S. Food and Drug Administration [FDA]
Measure of cell viability is critical in the cell-base assay. Analysis of cell viability is necessary for the characterization of cell responses to cytotoxic drugs and environmental stress. A RealTime-Glo MT Cell Viability Assay to monitor cell viability in real time of continues cell culture during 40 hours of compound treatment was used to screen Tox21 10K library compounds in Hek293 cells. The RealTime-Glo MT Cell Viability Assay is a nonlytic, homogeneous, bioluminescent method to measure cell viability in real time using a simple, plate-based method. The assay involves adding NanoLuc luciferase and a cell-permeant prosubstrate to cells in culture. Viable cells reduce the proprietary prosubstrate to generate a substrate for NanoLuc luciferase. This substrate diffuses from cells into the surrounding culture medium, where it is rapidly used by the NanoLuc Enzyme to produce a luminescent signal. The signal correlates with the number of viable cells, making the assay well suited for cytotoxicity studies.
Tox21 Assay Protocol Summary:
The mixture of Hek293 cell suspension and reagents were dispensed at 600cells/6 ul/well in 1536-well tissue culture treated black solid bottom plates using a Multidrop dispenser. After the assay plates were incubated at a 37 C/5% CO2 incubator for 5 hours, 23 nL of compounds dissolved in DMSO, positive and negative controls was transferred to the assay plate by a pintool work station. The plates were incubated at 37 C for 40 hours. The luminescence intensity were measured at 0h, 8h, 16h, 24h, 32h and 40h time points using ViewLux plate reader during compound treatment.
% is set by controls: 0 for no effect and ±100 for the full control effect.

Row | Compound | activity change, negative = cytotoxicity | Potency
1 | COC(=O)c1ccc(CBr)cc1 | 3.76% (inactive) | –
2 | COC1=CC(=O)O[C@@H](/C=C/c2ccccc2)C1 | -17.6% (inactive) | –
3 | CCOc1cc(OP(=S)(OC)OC)nc(CC)n1 | 7.54% (inactive) | –
4 | C=CCC1(C(C)CC)C(=O)NC(=O)NC1=O (stereo not given) | 1.78% [at 35.3 µM] (inactive) | –
5 | CCCOC(=O)c1cncn1C(C)c1ccccc1 (stereo not given) | 5.18% [at 35.3 µM] (inactive) | –
6 | O=C(O)C(Br)(Br)Br | 4.07% (inactive) | –
7 | CC(=O)OCC1=C(C(=O)O)N2C(=O)[C@@H](N)[C@H]2SC1 | 11.4% [at 15.8 µM] (inactive) | –
8 | CC(C)(C)C(=O)Cl | 3.85% (inactive) | –
9 | CON(C)C(=O)Nc1ccc(Br)cc1 | -0.0081% (inactive) | –
10 | OCC(Cl)CCl (stereo not given) | 0.77% (inactive) | –
11 | C/C(=N\NC(=O)Nc1cc(F)cc(F)c1)c1ncccc1C(=O)O | – | inactive
12 | O=C(NC(O)C(Cl)(Cl)Cl)NC(O)C(Cl)(Cl)Cl (stereo not given) | 2.57% [at 35.3 µM] (inactive) | –
13 | ClCC1CO1 (stereo not given) | 1.57% (inactive) | –
14 | CCc1cc(OC)c(C[C@H](C)N)cc1OC | -26.8% (inactive) | –
15 | CCCN1CCC[C@@H]2Cc3[nH]ncc3C[C@H]21 | 3.81% [at 35.3 µM] (inactive) | –
16 | CC(Cc1ccccc1)NCCCCl (stereo not given) | -1.03% [at 35.3 µM] (inactive) | –
17 | COC(=O)[C@@H](N)CCCN/C(N)=N/[N+](=O)[O-] | 5.46% [at 35.3 µM] (inactive) | –
18 | ClCCN1CCCC1 | 1.01% [at 35.3 µM] (inactive) | –
19 | CCN[C@H](C)Cc1cccc(C(F)(F)F)c1 | -6.26% (inactive) | –
20 | CCSC(=O)Cl | 5.02% (inactive) | –

Row | Compound | activity change, negative = cytotoxicity | Potency
21 | COC(=O)c1ccccc1CS(=O)(=O)NC(=O)Nc1nc(OC)cc(OC)n1 | 1.76% (inactive) | –
22 | CCNc1nc(NCC)nc(SC)n1 | -16.8% (inactive) | –
23 | N#CN | -0.472% [at 200 µM] (inactive) | –
24 | C=C(C)[C@H]1CN[C@H](C(=O)O)[C@H]1CC(=O)O | 2.56% [at 35.3 µM] (inactive) | –
25 | CCC(CC)(CNC(=O)CCCO)c1cccc(OC)c1 | 2.14% [at 35.3 µM] (inactive) | –
26 | CC(C)(N)Cc1ccc(Cl)cc1 | 2.64% [at 35.3 µM] (inactive) | –
27 | CCCCCCCCSC(=O)Oc1cc(Cl)nnc1-c1ccccc1 | -2.71% (inactive) | –
28 | CS(=O)(=O)Cl | 0.897% (inactive) | –
29 | CC1N=C(N)OC1c1ccccc1 (stereo not given) | -8.99% (inactive) | –
30 | C[C@H](N)C(=O)c1ccccc1 | -10.6% (inactive) | –
31 | CCN[C@@H](C)Cc1ccccc1 | -5.87% (inactive) | –
32 | C#CC(C)(C)O | 4.22% (inactive) | –
33 | O=C/C=C/c1ccco1 | 7.74% (inactive) | –
34 | NCCOS(=O)(=O)O | 1.69% (inactive) | –
35 | S=C=S | 9.92% (inactive) | –
36 | CCc1ccc(C2CCNCC2)cc1 | 6.46% [at 35.3 µM] (inactive) | –
37 | Cc1ccc2c(c1)C1CN(C)CCC1N2 (stereo not given) | -0.194% [at 15.8 µM] (inactive) | –
38 | Cc1ccc2cc(C)ccc2c1 | 9.42% (inactive) | –
39 | C#CCOC(=O)/C=C(C)/C=C/CC(C)CCCC(C)C (stereo not given) | 3.78% (inactive) | –
40 | CC(O)CCl (stereo not given) | 0.252% (inactive) | –
